Screening results deposited in PubChem BioAssay by National Center for Advancing Translational Sciences (NCATS).
Vaccinia Venus = inhibitors of vaccinia virus (Venus reporter). hit rate 0.46% among 330,000. Vaccinia virus Venus reporter expression, fluorescence. Potency, µM (series often up to 36.5 µM), for inactives: at the top dose activity change, negative = inhibition, hits mostly inhibitors; calls by dose curve; tested in A549 cells; also: potency is read from the fitted curve at half-maximal effect; nearly all actives have a fitted effect of over 30% in size
HCMV antiviral = blocks human cytomegalovirus replication; hit rate 4.5% among 410,000; AID 1259415; activity change, negative = inhibition, % at 57.5 µM; HFF cells, HCMV-luciferase reporter, 72 h; active compounds read low; in the data active = activity change below about -60%; inconclusive = no clear call, values can overlap the other calls; inactive = above about -39%
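Human foreskin fibroblasts infected with luciferase-reporter HCMV at MOI 1 PFU/cell, compounds at two doses. Luciferase measured 72 h post infection; normalized to buffer-only basal and Salinomycin (10uM) controls.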
FMDV antiviral = blocks foot and mouth disease virus | AID 1159524 | Potency, µM (titrated, usually from 57.9 µM), inactives show top-dose activity change, negative = inhibition, actives largely listed as inhibitors | hit rate 1.2% among 410,000 | FMDV antiviral cell-based qHTS; calls by dose curve; tested in HEK293T cells; also: read-out not given here; potency is read from the fitted curve at half-maximal effect; nearly all actives have a fitted effect of over 45% in size
Vaccinia mCherry = inhibitors of vaccinia virus infection (mCherry reporter signal); Potency, µM (titrated, usually from 36.5 µM), for inactives: at the highest dose activity change, negative = inhibition, usual class: inhibitors; hit rate 0.63% among 310,000; Vaccinia virus mCherry reporter infection, fluorescence; AID 720579; calls by dose curve; tested in A549 cells; also: potency is read from the fitted curve at half-maximal effect; nearly all actives have a fitted effect of over 35% in size
Lassa entry inh = inhibitors of Lassa virus binding or cell entry; Potency, µM (doses to about 37.9 µM), without a hit: at the top dose activity change, negative = inhibition, usual class: inhibitors; AID 540256; hit rate 1.2% among 300,000; Lassa virus pseudotype entry inhibition, cell reporter; calls by dose curve; tested in HEK293 cells; also: potency is read from the fitted curve at half-maximal effect; nearly all actives have a fitted effect of over 50% in size
Marburg entry inh = Marburg virus entry inhibition; Marburg virus pseudotyped entry inhibition, cell reporter; Potency, µM (highest dose often 37.8 µM), for inactives: at the top dose activity change, negative = inhibition, most hits filed as inhibitors; hit rate 1.8% among 300,000; calls by dose curve; tested in HEK293 cells; also: potency is read from the fitted curve at half-maximal effect
Starred values were filed as active, the others as inactive; i = inactive; ? = inconclusive; nt = no result given; ! = not active in a repeat; [ ] = remark or other dose. Hits are enriched below; roughly 6.5% of the tested compounds scored in any of these assays. % is scaled to controls: 0 for no effect and ±100 for the full control effect.

SMILES	Vaccinia Venus	HCMV antiviral	FMDV antiviral	Vaccinia mCherry	Lassa entry inh	Marburg entry inh
O=C(COC(=O)/C=C/C(=O)OCC(=O)NC12CC3CC(CC(C3)C1)C2)NC12CC3CC(CC(C3)C1)C2	3%	-10	?	-6%	-21%	8.9µM*
Cc1cc(C)n2nc(SCC(=O)Nc3ccccc3)nc2n1	-13%	-63*!	-10%	-4%	-2%[46.1 µM]	?
COc1cccc(OC)c1C(=O)Nc1ccc2c(c1)OCCO2	nt	-79*	-3%	nt	-7%	2%
COc1ccc(Nc2nc(N3CCCC3)nc(N3CCCC3)n2)c(OC)c1	nt	-92*	-16%	nt	-19%	2.1µM*
O=C(N/N=C/c1cccc(O)c1)c1cc(-c2ccccc2)nc2ccccc12	nt	10	-4%	nt	nt	nt
Cc1cccc(N2CCN(C(=O)CN3CCSc4ccccc43)CC2C)c1 (centres undefined)	-3%	-6	0%	-8%	-21%[46.1 µM]	nt
O=S(=O)(NCCN1CCN(S(=O)(=O)c2ccccc2F)CC1)c1ccccc1F	-14%	-37	-16%	-22%	-21%	?
CC(=O)N1/C(=C/c2ccc(N(C)C)cc2)C(=O)c2ccccc21	-14%	7	20µM*	-6%	?	13µM*
Cc1nc(SCC(=O)Nc2nc3ccccc3s2)c(C#N)c(C)c1C	nt	-94*	0.1µM*	nt	?	?
O=C(CC(=O)Nc1cccc(F)c1)Nc1cccc(F)c1	-7%	52	67%	i	0%	2%
CCCCCC(=O)N1C[C@H](O)[C@@H](n2cc(C3CC3)nn2)C[C@H]1c1ccc(OC)cc1	nt	nt	nt	nt	5%[46.1 µM]	nt
COc1cc(N(C)C)c(OC)cc1C=O	-3%	nt	nt	-14%	nt	nt
Cc1cc(C(=O)NCc2nc(-c3cccc(NC(=O)c4ccccc4)c3)oc2C)nc(C)n1	-5%	nt	?	-12%	nt	nt
CCOC(=O)c1c(NC(=O)CSc2c[nH]c3ccccc23)sc2c1CCCC2	-25%	-17	?	?	?	13µM*
Cc1occc1-c1nnc(SCC(=O)c2ccc(F)cc2)n1Cc1ccco1	-16%	-10	-4%	-15%	-12%	0%
Cc1ccc(S(=O)(=O)CCc2nnc(NC(=O)CCl)s2)cc1C	-27%	-78*	-4%	-14%	?	?
CCC1C(=O)NCCN1Cc1ccc2c(c1)CN(Cc1cccn1-c1ccc(Cl)cn1)CCO2 (centres undefined)	-4%	nt	-8%	-20%	nt	nt
COc1ccc(CCNC(=O)c2nnn(-c3ccc4c(c3)OCCO4)c2N)cc1OC	nt	-75*	3.5µM*	nt	?	?
N#Cc1nc(NCC(F)F)nc(Nc2cc(F)cc(F)c2)n1	nt	-38	11µM*	nt	nt	nt
O=C1c2ccccc2NC(c2ccc3c(c2)OCCO3)N1c1ccc2c(c1)OCCO2 (centres undefined)	-11%	-11	-12%	nt	?	8.9µM*
CN(C)S(=O)(=O)c1ccc(NC(=S)NC(=O)C2CCC2)cc1	nt	17	0%	nt	nt	nt
O=C(CCl)N(CCCNC(=O)C(F)(F)F)c1ccc([N+](=O)[O-])cc1	-9%[7.34 µM]	-101*	20µM*	i[7.34 µM]	3%	-17%[46.1 µM]
O=C(CSc1nc2ccccc2nc1N1CCCC1)Nc1ccc(F)cc1	-10%	-65*	10%	i	nt	nt
COC(=O)c1cn([C@@H]2C[C@@H](C(=O)Nc3cccc(SC)c3)N(C3CCCC3)C2)nn1	-1%	nt	-13%	-7%	nt	nt
COC(=O)c1ccccc1NC(=O)c1nc(S(=O)(=O)Cc2ccccc2F)ncc1Cl	-9%	24	-17%	-6%	12%[46.1 µM]	17%[46.1 µM]
O=C(N[C@H]1CC[C@@]23CCCN2C(=O)CCC[C@H]3[C@H]1Cc1ccccc1)C1CCOC1 (some centres undefined)	nt	-10	nt	nt	nt	nt
COc1cc(CC(=O)OCC(=O)Nc2sccc2C(N)=O)cc(OC)c1OC	-12%	-39	?	i	?	11µM*
O=C(Oc1ccccc1)N1CCC[C@@]2(CCN(c3ccccc3)C2)C1	nt	nt	-25%	nt	nt	nt
CN(C)CCCn1c(-c2nonc2N)nc2cnccc21	nt	nt	nt	nt	4%	nt
C/C(=N\NC(=O)C1COc2ccccc2O1)c1cccs1 (centres undefined)	-11%	-60*	nt	-14%	12%	5%
